Experimental findings from PMC4336329 (PLoS ONE, 2015) are described below.

About 14,000 (4.5%) of roughly 310,000 compounds showed an effect of 50% or more. Effects have a minus sign here. What follows is part of a selection rich in strong results, with near analogues and random picks from the rest.
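Further: peak tail current of the secondary pulse compared with the same well before compound.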

In the assay the target is human ether-à-go-go-related gene (hERG) potassium channel (human, UniProt Q12809). In words: primary screen, population patch clamp on CHO cells stably expressing hERG; higher = less effect of the substance.
human ether-à-go-go-related gene (hERG) potassium channel, sequence (Q12809 whole entry, looked up): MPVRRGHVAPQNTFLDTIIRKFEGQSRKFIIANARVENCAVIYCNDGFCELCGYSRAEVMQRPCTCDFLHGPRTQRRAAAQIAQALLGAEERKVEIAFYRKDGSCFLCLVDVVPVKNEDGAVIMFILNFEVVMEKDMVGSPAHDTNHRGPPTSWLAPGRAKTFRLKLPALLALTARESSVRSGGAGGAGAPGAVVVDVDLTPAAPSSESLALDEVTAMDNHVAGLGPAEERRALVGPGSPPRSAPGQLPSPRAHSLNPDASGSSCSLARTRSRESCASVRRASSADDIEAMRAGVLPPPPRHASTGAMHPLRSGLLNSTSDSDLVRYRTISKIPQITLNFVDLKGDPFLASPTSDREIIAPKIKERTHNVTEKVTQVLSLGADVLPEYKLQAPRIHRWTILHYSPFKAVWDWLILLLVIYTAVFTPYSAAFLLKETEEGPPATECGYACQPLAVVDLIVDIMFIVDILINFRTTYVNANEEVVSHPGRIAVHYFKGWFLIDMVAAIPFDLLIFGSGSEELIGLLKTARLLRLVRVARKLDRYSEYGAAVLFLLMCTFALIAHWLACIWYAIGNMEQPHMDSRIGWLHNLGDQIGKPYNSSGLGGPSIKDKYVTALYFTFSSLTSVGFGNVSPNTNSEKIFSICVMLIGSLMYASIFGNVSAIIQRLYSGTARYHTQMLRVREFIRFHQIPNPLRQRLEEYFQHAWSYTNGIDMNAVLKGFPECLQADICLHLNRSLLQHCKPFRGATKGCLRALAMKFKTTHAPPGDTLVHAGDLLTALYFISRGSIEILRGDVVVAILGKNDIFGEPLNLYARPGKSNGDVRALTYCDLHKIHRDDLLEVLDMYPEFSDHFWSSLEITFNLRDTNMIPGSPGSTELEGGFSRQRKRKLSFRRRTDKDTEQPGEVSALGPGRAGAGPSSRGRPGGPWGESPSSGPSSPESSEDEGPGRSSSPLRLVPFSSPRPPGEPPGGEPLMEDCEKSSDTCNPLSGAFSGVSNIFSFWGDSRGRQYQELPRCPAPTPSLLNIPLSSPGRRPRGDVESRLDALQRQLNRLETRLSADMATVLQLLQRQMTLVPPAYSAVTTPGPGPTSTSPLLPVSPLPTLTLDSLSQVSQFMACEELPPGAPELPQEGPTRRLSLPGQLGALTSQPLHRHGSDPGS
Take `COc1ccc(C(=O)N2CCC(C(=O)Nc3ccccc3OC)CC2)cc1`: the “hERG current change (%, negative = inhibition) at 10uM” value was -34.6%. On to `O=C(O)C/C(=C\c1ccc(Cl)cc1)c1nc2ccccc2o1`, for which the “hERG current change (%, negative = inhibition) at 10uM” value was found to be 6.78%. The result for `O=C(CN1CCN(Cc2ccccc2)CC1)N1CCCc2c1c(=O)oc1ccc(O)cc21` reads -14%; that for `Cc1ccc(C(=O)NC(=S)Nc2ccc(-c3cc4ccccc4oc3=O)cc2)c(C)c1`, 27.1%. As for `CN=c1scc(C)n1/N=C/c1cc(Br)c(O)c(OC)c1`, the “hERG current change (%, negative = inhibition) at 10uM” value was 15.8%.

As for `CCN1C(C(=O)Nc2cc(C)on2)=C(O)c2ccccc2S1(=O)=O`, the “hERG current change (%, negative = inhibition) at 10uM” value is listed as 24.7%.

For the compound `CCOc1ccc(C(=O)NCC(C)NC(=O)c2ccc(OCC)cc2)cc1` (stereo not drawn), the “hERG current change (%, negative = inhibition) at 10uM” value turned out to be 24.5%. In the case of `N/C(=N\OC(=O)c1ccccc1)c1ccccn1`, the “hERG current change (%, negative = inhibition) at 10uM” value is reported as 12.9%.

In the case of `COCC(=O)N1CCCC(C(=O)c2ccc(C(F)(F)F)cc2)C1` (stereo not drawn), the “hERG current change (%, negative = inhibition) at 10uM” value was -0.113%. In the case of `CC(=O)Nc1ccc(S(=O)(=O)NC(CC(=O)N2CCC3(CC2)OCCO3)C(C)C)cc1` (stereo not drawn), the “hERG current change (%, negative = inhibition) at 10uM” value was 18.9%.

Take `Clc1c(-c2nnc3n2CCC3)sc2ccccc12`: the “hERG current change (%, negative = inhibition) at 10uM” value is 10.4%.

As for `CC(=O)N1CCN(CC(=O)Nc2cc([N+](=O)[O-])ccc2Cl)CC1`, the “hERG current change (%, negative = inhibition) at 10uM” value is listed as 15.5%. Then `Cc1cc(N2CCN(S(=O)(=O)c3ccc4ccccc4c3)CC2)n2ncnc2n1`, with -77.7%. `COc1ccc(C(=O)N/N=C/c2ccc(OC)c(COc3ccc(F)cc3)c2)cc1`: the “hERG current change (%, negative = inhibition) at 10uM” value was -35.2%. Then `CCC(CO)N=CC1=C(O)CC(c2ccccc2)CC1=O` (stereo not drawn), with 17.1%; and `C(=C\c1ccccc1)/CSc1nnc(-c2ccccc2)n1Cc1ccco1`, with -74.7%; and `CCN(CC)S(=O)(=O)c1ccc(-c2nnc(SCc3nnc(-c4ccc(C)cc4)o3)o2)cc1`, with 8.8%. With `COc1ccc(NC(=O)CCc2nc3ccccc3s2)c(OC)c1`, the “hERG current change (%, negative = inhibition) at 10uM” value amounted to -0.68%. Consider `Cc1c(NC(=O)c2cc(-c3ccccc3)on2)c(=O)n(-c2ccccc2)n1C`, for which the “hERG current change (%, negative = inhibition) at 10uM” value is -27.7%. Consider `CCCc1cc(=O)oc2cc(C)cc(OC(C)C(=O)NCc3ccncc3)c12` (stereo not drawn), for which the “hERG current change (%, negative = inhibition) at 10uM” value is -69.5%. Regarding `O=C(CSc1ccc(F)cc1)Nc1ccc(N2CCOCC2)c(Cl)c1`, the “hERG current change (%, negative = inhibition) at 10uM” value is given as -20.3%. Take `CCc1ccc(CNCc2ccc(F)cc2)cc1`: the “hERG current change (%, negative = inhibition) at 10uM” value is -21%.

Take `COC(=O)C1=C(C(=O)OC)C(c2cc(Br)ccc2O)c2sc(=O)[nH]c2S1` (stereo not drawn): the “hERG current change (%, negative = inhibition) at 10uM” value was -47.6%. As for `CC(C)[C@H](NC(=O)c1ccc(F)cc1)C(=O)N(C)Cc1cccs1`, the “hERG current change (%, negative = inhibition) at 10uM” value is recorded as -13.8%. `COc1ccc(-c2nc3ccc(C(=O)NCCCN4CCOCC4)cc3nc2-c2ccc(OC)cc2)cc1`: the “hERG current change (%, negative = inhibition) at 10uM” value was 9.44%. Then `CCOc1ccc(N2CC(C(=O)NNC(=O)c3ccc(F)cc3)CC2=O)cc1` (stereo not drawn), with -25.4%; and `CCOC(=O)c1cc2[nH]c3ccccc3c2[n+](-c2ccc([N+](=O)[O-])cc2)c1N.O=C([O-])C(F)(F)F`, with -58.4%. Consider `CCn1cc(S(=O)(=O)N2CCCC2)cn1`, for which the “hERG current change (%, negative = inhibition) at 10uM” value is given as 8.1%.

Take `COc1ccc2nc(N(CCN(C)C)C(=O)c3ccc(C(=O)c4ccccc4)cc3)sc2c1.Cl`: the “hERG current change (%, negative = inhibition) at 10uM” value amounted to -39.2%.

In the case of `OC1(c2cccc(C(F)(F)F)c2)CCN(Cc2nnnn2Cc2ccccc2)CC1`, the “hERG current change (%, negative = inhibition) at 10uM” value was 10.4%. Then `O=C(Nc1ccc2ccccc2c1)N1CCN(c2ncccc2C(F)(F)F)CC1`, with -7.58%; and `CCOC(=O)C1=C(COC(=O)c2cccs2)NC(=O)NC1C` (stereo not drawn), with 6.08%. With `O=C(Nc1ccccc1C(=O)OCC(=O)N1CCc2ccccc2C1)c1ccco1`, the “hERG current change (%, negative = inhibition) at 10uM” value amounted to -30.9%.

With `Fc1ccccc1NC(=S)NN(Cc1ccccc1)c1ccccc1`, the “hERG current change (%, negative = inhibition) at 10uM” value was -13.9%. Take `CN(C)CCNC(=O)CNC(=S)N(CCCN1CCOCC1)Cc1cccs1`: the “hERG current change (%, negative = inhibition) at 10uM” value is 12.1%. Turning to `CC1CN(C(=O)CCc2ccccc2)C(C)CN1C(=O)CCc1ccccc1` (stereo not drawn), the “hERG current change (%, negative = inhibition) at 10uM” value is -60.4%. Consider `Cc1ccc(NC(=S)N(CCN(C)C)C(C)c2ccco2)cc1C` (stereo not drawn), for which the “hERG current change (%, negative = inhibition) at 10uM” value is listed as -44.3%. Then `Cc1cccc(NC(=O)c2ccc(NCC3CCCO3)c([N+](=O)[O-])c2)n1` (stereo not drawn), with 14.2%.

For the compound `CC(C)[C@@H](N)C(=O)N/N=C/c1ccc2nccnc2c1.Cl`, the “hERG current change (%, negative = inhibition) at 10uM” value was 17.1%. `C#CCSc1cc(C(F)(F)F)nc(-c2ccccn2)n1`: the “hERG current change (%, negative = inhibition) at 10uM” value is reported as -62.9%. With `COc1ccc2[nH]c3c(N4CCN(Cc5ccc6c(c5)OCO6)CC4)ncnc3c2c1`, the “hERG current change (%, negative = inhibition) at 10uM” value is listed as -18.8%. As for `Cc1cc(S(=O)(=O)NCCN2CCOCC2)ccc1Cl`, the “hERG current change (%, negative = inhibition) at 10uM” value worked out at 21.3%. Take `COc1ccc(C(=O)C[n+]2ccc3c(c2)nnn3-c2ccccc2)cc1.[Br-]`: the “hERG current change (%, negative = inhibition) at 10uM” value is listed as -60.5%.

Consider `CCOC(=O)c1nnn2c1nc(N1CCN(c3ccccc3)CC1)c1ccccc12`, for which the “hERG current change (%, negative = inhibition) at 10uM” value is on record as -62.4%. Turning to `O=C(Nc1cc(F)ccc1F)c1cccc(-n2cnnn2)c1`, the “hERG current change (%, negative = inhibition) at 10uM” value is -18.3%. Turning to `COc1ccccc1N1CCN(C(=O)c2sc3nc(-c4ccccc4)cn3c2C)CC1`, the “hERG current change (%, negative = inhibition) at 10uM” value is on record as -35%. Then `CCCCc1nc(NCCO)c(C#N)c2c1CCCC2`, with -15.7%; and `CCOC(=O)N1CCC(N2CCCC(CO)(Cc3ccccc3C)C2)CC1` (stereo not drawn), with 0.621%. Take `Cc1cc(C(=O)CSc2nc(N)cc(N)n2)c(C)n1-c1cccc(C(F)(F)F)c1`: the “hERG current change (%, negative = inhibition) at 10uM” value is recorded as -64.4%.

Regarding `O=C(CN1CCN(S(=O)(=O)c2ccc(Br)cc2)CC1)Nc1ccccc1C(=O)c1ccccc1`, the “hERG current change (%, negative = inhibition) at 10uM” value is reported as 1.26%. Regarding `CCn1cc(C(=O)NCCCN(CC(C)C)CC(C)C)c(=O)c2cc(S(=O)(=O)N(C)C3CCCCC3)ccc21`, the “hERG current change (%, negative = inhibition) at 10uM” value is listed as -69.6%. Regarding `CC(C)(C#N)Nn1cnnc1`, the “hERG current change (%, negative = inhibition) at 10uM” value is 17.1%. For `O=C(O)COc1ccc(S(=O)(=O)NCCc2ccccc2)cc1`, the “hERG current change (%, negative = inhibition) at 10uM” value is on record as 6.4%. With `COc1ccc(-c2cc(-c3ccccc3)nc3ncnn23)cc1`, the “hERG current change (%, negative = inhibition) at 10uM” value is reported as -56.4%. With `Cc1nc(C)c(C(=O)Nc2cccc(C)c2C)o1`, the “hERG current change (%, negative = inhibition) at 10uM” value is -0.939%. For the compound `Cc1ccc(C)c(N(CC(=O)NC(C)(C)C)C(=O)CCC(=O)Nc2nccs2)c1`, the “hERG current change (%, negative = inhibition) at 10uM” value was 2.56%. The result for `O=C(NCCc1c[nH]c2ccccc12)/C(=C\c1cccnc1)NC(=O)c1ccccc1F` reads -58.5%; that for `CCc1nc2sc3c(c2c(=O)n1N)CC(C)(C)OC3`, 7.31%. As to `OC1(c2ccc(F)cc2)CN(c2ccccc2)C2=[N+]1CCS2.[Br-]` (stereo not drawn), the “hERG current change (%, negative = inhibition) at 10uM” value is -13.9%. With `Cc1ccc(NC(=O)CN(C)C(=O)c2ccc(-n3cncn3)c([N+](=O)[O-])c2)cc1`, the “hERG current change (%, negative = inhibition) at 10uM” value is -49.2%. The result for `CC(=O)NC(Cc1cc(C)ccc1C)C(=O)N1CCN(C(=O)c2ccc(Br)cc2)CC1` (stereo not drawn) reads -71.8%; that for `O=C1COc2ccc(C(=O)c3ccccc3C(=O)NCc3ccccc3)cc2N1`, -5.41%. In the case of `O=C(Nc1cccc(/C=C/c2ccccn2)c1)c1ccc(-n2cncn2)c([N+](=O)[O-])c1`, the “hERG current change (%, negative = inhibition) at 10uM” value was -24.9%.
